Assay [1] concerns the target Protein kinase C gamma type (Homo sapiens) (UniProt P05129). To be noted: at 1 µM.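 Further: each value is an averaged percent inhibition of the enzyme.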
For assay [2], the target named is T1, Protein kinase C iota type (Homo sapiens) (UniProt P41743).
T1 sequence (whole entry): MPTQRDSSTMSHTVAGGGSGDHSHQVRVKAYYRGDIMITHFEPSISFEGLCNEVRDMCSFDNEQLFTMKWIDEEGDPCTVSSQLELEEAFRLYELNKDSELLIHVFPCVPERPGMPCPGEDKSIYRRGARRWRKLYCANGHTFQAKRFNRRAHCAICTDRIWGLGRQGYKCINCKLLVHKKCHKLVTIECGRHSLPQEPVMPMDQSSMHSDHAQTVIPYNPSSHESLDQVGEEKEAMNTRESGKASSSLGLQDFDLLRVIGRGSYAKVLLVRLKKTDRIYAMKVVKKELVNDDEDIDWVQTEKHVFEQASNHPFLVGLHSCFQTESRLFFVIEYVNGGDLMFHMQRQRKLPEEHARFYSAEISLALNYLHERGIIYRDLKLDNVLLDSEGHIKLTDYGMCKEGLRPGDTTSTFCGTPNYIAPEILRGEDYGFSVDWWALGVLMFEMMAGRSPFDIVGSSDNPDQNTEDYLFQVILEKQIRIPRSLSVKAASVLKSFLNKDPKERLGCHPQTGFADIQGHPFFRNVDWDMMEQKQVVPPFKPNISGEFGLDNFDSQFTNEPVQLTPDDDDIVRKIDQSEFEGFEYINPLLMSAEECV
To be noted: at 0.1 µM.

For assay [3], the target named is T1, Protein kinase C iota type (Homo sapiens). To be noted: at 1 µM.
In assay [4] the target is Protein kinase C theta type (Homo sapiens) (UniProt Q04759). To be noted: at 0.1 µM.
Chain of Protein kinase C theta type (Homo sapiens) (Q04759 whole entry, looked up): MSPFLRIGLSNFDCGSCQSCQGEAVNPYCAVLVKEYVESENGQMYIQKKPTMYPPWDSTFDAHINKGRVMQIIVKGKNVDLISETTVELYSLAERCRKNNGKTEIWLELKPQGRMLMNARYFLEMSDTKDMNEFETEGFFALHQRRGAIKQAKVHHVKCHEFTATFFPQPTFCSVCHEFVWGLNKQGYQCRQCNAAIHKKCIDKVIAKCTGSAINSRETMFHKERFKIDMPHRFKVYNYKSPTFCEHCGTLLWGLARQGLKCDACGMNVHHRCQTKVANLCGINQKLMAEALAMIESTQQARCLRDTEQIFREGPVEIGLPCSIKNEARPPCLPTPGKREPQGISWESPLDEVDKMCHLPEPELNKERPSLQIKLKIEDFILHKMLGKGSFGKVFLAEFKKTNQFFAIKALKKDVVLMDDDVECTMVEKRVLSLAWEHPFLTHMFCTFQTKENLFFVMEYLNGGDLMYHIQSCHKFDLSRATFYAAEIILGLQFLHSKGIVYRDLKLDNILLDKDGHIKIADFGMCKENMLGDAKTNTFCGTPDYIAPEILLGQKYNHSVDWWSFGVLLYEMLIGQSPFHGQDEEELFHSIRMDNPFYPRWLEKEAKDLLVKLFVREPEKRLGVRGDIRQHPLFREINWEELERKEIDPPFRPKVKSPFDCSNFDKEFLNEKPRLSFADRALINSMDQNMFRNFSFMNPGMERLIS
The target is the same in assay [5]. To be noted: at 1 µM.
Assay [6] has as its target Protein kinase C beta type (Homo sapiens) (UniProt P05771). To be noted: at 0.1 µM.
Assay [7] shares this target. To be noted: at 1 µM.
Assay [8] has as its target T2, Serine/threonine-protein kinase D1 (Homo sapiens) (UniProt Q15139).
T2 sequence (whole entry): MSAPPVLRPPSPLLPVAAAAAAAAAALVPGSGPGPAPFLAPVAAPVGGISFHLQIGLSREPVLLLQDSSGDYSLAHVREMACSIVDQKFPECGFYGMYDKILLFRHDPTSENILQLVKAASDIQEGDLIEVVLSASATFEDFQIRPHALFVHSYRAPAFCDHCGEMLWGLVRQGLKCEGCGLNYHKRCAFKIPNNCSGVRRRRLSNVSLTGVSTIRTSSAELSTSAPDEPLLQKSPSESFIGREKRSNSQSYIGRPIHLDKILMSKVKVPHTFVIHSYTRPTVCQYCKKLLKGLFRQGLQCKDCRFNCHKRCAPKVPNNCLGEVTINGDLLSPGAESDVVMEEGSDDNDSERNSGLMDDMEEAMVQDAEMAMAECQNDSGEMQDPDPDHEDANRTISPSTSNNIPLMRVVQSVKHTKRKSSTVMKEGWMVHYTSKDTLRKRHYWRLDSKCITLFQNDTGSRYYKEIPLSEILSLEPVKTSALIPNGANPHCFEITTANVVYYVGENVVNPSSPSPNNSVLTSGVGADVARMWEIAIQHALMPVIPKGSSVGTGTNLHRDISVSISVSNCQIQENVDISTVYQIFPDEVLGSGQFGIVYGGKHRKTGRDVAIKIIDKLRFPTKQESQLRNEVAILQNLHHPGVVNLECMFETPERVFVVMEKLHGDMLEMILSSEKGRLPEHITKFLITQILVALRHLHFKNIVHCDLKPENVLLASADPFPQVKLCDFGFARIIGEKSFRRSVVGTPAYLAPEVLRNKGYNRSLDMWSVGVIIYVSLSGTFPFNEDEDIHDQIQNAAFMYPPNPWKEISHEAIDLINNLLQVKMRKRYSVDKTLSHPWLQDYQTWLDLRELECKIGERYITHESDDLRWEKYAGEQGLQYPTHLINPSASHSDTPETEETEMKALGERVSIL
To be noted: at 0.1 µM.

Assay [9] deals with T2, Serine/threonine-protein kinase D1 (Homo sapiens). To be noted: at 1 µM.
Assay [10] deals with T3, Serine/threonine-protein kinase D2 (Homo sapiens) (UniProt Q9BZL6).
T3 sequence (whole entry): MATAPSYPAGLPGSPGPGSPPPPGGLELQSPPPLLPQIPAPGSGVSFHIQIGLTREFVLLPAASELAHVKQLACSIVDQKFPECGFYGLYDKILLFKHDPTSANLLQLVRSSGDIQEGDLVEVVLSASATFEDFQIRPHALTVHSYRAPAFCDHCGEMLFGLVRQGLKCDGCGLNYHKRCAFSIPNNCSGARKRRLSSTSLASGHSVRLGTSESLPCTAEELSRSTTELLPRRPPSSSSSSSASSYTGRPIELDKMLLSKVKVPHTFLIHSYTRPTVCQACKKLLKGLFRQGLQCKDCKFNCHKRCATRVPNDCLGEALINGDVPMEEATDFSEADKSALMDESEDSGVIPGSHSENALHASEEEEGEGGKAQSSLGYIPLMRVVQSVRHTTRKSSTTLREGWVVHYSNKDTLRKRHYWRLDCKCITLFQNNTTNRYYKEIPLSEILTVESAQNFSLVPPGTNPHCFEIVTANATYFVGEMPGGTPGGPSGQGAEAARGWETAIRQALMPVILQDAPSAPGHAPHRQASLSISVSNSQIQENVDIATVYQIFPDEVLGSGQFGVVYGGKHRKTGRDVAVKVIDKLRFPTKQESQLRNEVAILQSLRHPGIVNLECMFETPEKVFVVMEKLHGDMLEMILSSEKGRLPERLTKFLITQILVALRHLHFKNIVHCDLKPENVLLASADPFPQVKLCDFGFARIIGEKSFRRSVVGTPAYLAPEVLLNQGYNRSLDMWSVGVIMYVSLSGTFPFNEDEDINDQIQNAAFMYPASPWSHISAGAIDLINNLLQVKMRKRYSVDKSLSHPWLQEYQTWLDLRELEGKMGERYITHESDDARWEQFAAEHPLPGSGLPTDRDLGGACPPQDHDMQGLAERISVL
To be noted: at 0.1 µM.

Assay [11] concerns the target T3, Serine/threonine-protein kinase D2 (Homo sapiens). To be noted: at 1 µM.
For assay [12], the target named is T4, Serine/threonine-protein kinase D3 (Homo sapiens) (UniProt O94806).
T4 sequence (whole entry): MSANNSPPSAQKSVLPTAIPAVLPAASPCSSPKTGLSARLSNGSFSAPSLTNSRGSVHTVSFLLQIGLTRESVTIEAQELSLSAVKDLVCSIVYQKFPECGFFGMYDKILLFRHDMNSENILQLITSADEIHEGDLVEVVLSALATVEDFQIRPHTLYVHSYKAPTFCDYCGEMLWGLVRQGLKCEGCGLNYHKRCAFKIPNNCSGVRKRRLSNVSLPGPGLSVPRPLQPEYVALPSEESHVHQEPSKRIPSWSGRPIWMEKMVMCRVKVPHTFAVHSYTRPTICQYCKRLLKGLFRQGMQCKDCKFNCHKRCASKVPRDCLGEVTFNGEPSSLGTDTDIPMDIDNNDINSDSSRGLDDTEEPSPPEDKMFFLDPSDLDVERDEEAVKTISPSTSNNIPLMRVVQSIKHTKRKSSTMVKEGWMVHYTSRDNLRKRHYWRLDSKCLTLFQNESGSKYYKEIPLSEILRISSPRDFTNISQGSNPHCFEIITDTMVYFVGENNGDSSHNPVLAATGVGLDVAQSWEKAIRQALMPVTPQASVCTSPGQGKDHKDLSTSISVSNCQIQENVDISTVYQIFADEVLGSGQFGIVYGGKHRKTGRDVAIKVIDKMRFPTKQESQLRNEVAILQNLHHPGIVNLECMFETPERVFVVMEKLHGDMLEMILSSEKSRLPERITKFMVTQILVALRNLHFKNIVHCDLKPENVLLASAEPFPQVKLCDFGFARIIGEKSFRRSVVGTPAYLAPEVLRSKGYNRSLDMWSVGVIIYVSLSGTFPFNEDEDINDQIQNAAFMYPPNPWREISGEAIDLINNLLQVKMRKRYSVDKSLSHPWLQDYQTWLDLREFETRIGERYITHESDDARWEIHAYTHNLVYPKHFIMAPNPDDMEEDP
To be noted: at 0.1 µM.

Assay [13] concerns the target T4, Serine/threonine-protein kinase D3 (Homo sapiens). To be noted: at 1 µM.
Assay [14] concerns the target T5, cGMP-dependent protein kinase 1 (Homo sapiens) (UniProt Q13976).
T5 sequence (whole entry): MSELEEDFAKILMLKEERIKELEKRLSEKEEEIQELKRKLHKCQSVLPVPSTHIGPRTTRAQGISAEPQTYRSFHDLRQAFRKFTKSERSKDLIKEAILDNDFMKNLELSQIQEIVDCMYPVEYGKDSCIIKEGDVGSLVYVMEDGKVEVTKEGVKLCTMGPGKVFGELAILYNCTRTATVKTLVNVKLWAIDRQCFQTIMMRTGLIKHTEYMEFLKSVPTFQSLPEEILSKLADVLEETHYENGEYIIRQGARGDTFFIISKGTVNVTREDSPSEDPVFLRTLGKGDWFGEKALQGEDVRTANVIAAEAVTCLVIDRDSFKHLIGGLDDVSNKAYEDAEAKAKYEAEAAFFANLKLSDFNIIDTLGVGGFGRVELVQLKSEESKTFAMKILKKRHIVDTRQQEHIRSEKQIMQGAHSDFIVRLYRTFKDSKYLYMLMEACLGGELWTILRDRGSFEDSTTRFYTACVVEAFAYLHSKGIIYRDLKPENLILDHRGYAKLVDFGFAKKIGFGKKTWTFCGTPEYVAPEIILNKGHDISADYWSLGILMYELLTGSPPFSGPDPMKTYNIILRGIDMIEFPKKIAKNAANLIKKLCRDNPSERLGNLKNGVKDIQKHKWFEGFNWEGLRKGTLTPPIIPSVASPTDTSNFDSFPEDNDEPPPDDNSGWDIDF
To be noted: at 0.1 µM.

The target in assay [15] is T5, cGMP-dependent protein kinase 1 (Homo sapiens). To be noted: at 1 µM.
For assay [16], the target named is T6, cGMP-dependent protein kinase 2 (Homo sapiens) (UniProt Q13237).
T6 sequence (whole entry): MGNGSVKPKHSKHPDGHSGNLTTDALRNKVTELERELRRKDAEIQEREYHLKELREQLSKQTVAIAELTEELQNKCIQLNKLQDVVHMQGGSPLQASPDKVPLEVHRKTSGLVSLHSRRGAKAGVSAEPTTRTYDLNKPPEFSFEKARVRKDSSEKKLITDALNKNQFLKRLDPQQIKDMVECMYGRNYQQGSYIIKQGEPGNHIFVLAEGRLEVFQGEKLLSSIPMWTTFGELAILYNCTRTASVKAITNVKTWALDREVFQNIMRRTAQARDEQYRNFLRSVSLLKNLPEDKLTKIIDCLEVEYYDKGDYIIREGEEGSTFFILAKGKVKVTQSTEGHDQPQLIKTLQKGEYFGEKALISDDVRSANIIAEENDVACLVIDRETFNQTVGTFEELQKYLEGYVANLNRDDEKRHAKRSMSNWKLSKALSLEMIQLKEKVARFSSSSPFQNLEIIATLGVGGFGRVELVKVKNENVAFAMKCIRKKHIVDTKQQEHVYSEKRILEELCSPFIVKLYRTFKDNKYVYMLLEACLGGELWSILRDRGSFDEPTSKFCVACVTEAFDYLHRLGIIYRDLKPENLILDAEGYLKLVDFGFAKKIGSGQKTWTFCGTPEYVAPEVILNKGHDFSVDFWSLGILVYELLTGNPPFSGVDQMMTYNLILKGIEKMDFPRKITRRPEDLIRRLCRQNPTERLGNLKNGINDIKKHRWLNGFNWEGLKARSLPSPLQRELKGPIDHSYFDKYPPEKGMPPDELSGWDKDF
To be noted: at 0.1 µM.

In assay [17] the target is T6, cGMP-dependent protein kinase 2 (Homo sapiens). To be noted: at 1 µM.
Assay [18] concerns the target T7, cAMP-dependent protein kinase catalytic subunit PRKX (Homo sapiens) (UniProt P51817).
T7 sequence (whole entry): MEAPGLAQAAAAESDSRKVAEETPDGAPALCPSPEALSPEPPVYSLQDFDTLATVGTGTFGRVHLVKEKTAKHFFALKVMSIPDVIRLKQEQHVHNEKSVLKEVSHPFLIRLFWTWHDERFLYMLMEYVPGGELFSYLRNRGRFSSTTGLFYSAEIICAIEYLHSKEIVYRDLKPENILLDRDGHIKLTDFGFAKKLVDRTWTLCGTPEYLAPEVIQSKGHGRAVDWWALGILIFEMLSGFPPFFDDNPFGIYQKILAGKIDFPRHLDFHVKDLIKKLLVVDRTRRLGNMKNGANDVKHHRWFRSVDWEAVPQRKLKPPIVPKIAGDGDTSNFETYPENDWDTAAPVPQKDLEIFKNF
To be noted: at 0.1 µM.

Assay [19] concerns the target T7, cAMP-dependent protein kinase catalytic subunit PRKX (Homo sapiens). To be noted: at 1 µM.
Assay [20] deals with Rho-associated protein kinase 1 (Homo sapiens) (UniProt Q13464). To be noted: at 0.1 µM.
Chain of Rho-associated protein kinase 1 (Homo sapiens) (Q13464 2-1354 limits assumed): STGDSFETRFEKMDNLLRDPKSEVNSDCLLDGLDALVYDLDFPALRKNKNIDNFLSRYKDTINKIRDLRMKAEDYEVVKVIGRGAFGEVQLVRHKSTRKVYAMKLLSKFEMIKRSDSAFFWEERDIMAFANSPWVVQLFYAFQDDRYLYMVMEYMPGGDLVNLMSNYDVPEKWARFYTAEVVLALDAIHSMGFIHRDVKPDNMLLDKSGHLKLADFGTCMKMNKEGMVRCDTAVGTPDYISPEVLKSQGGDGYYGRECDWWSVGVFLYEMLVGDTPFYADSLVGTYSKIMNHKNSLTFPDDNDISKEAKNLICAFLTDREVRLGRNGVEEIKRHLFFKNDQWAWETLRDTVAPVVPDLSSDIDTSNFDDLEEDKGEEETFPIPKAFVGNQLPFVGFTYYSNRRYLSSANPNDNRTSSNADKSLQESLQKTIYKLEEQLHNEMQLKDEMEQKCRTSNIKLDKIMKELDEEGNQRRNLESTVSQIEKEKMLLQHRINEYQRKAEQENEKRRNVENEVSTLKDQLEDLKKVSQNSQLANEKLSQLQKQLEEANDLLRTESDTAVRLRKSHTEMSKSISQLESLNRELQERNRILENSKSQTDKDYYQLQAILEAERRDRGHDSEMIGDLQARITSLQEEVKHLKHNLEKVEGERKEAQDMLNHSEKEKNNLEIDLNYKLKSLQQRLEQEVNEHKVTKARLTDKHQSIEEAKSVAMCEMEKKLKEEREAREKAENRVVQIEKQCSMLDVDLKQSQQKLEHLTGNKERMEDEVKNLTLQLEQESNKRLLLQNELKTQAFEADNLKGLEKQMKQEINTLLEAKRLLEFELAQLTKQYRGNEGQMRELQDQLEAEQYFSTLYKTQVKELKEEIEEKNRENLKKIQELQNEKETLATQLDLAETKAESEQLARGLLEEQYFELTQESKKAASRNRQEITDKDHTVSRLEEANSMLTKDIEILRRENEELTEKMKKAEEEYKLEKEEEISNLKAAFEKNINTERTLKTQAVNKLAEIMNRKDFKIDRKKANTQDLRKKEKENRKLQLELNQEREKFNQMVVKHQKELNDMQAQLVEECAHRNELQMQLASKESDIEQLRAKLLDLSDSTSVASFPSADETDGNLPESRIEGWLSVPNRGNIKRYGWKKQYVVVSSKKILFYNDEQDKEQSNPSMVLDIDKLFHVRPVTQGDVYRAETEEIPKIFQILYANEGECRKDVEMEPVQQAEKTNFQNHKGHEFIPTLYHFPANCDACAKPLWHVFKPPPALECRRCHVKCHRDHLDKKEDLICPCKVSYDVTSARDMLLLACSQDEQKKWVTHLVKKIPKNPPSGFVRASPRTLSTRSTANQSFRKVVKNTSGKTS

Chain of Protein kinase C beta type (Homo sapiens) (P05771 2-671 limits assumed): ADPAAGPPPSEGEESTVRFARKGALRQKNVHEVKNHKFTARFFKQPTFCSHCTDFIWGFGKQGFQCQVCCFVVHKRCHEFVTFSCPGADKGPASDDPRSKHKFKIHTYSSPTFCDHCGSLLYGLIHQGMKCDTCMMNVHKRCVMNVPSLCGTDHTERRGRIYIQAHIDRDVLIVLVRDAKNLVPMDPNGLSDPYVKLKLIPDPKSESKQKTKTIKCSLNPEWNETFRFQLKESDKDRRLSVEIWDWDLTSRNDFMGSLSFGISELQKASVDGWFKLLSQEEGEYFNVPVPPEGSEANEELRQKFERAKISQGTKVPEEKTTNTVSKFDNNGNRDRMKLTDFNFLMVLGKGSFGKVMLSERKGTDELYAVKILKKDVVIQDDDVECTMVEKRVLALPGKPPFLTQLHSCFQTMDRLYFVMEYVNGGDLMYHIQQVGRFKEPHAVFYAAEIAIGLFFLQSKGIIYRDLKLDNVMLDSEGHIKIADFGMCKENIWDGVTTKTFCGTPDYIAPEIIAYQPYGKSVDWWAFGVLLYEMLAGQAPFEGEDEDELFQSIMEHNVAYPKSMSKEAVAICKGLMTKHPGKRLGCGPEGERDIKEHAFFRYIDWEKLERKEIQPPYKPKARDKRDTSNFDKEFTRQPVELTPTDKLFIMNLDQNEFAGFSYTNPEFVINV

Usually inhibition stands for the change of the read-out against control, counted positive when it falls. A low value points to little suppression. As for `NC(=O)c1sc(-n2cnc3ccc(C(F)(F)F)cc32)cc1OCc1ccccc1Br`, the inhibition in assay [1] was 3.75%; in assay [2], 0.8%; in assay [3], 0.82%; in assay [4] it was 1.63%; in [5] it was 2.57%; in assay [6], 1.28%. The inhibition was determined as 1.31% in assay [7]; 2.72% in assay [8]; 3.86% in assay [9]; 3.59% in assay [10]; 4.08% in assay [11]; 4.03% in assay [12]. Further, the inhibition in assay [13] turned out to be 3.94%; in assay [14] it was 3.55%; in [15], 8.39%; in assay [16], 2.01%; in assay [17], 5.42%; in [18], 3.81%. Moreover, the inhibition in [19] was determined as 8.33%; in [20], 0.45%.

For `CCN1CCC(CC(=O)Nc2n[nH]c3nnc(-c4cccc(F)c4F)cc23)CC1`, the inhibition is 1.09% in [1]; 0.63% in [2]; 1.36% in assay [3]; 0.68% in assay [4]; 1.31% in assay [5]; 0.16% in assay [6]. For the same molecule, the inhibition in assay [7] was 0.85%; in [8], 0.72%; in [9], 1.85%; in assay [10] it was 2.45%; in [11], 2.99%; in assay [12], 1.54%. The inhibition was 2.01% in [13]; 1.07% in assay [14]; 0.47% in [15]; 1.64% in assay [16]; 2.03% in assay [17]; 0.36% in assay [18]. Also, the inhibition in assay [19] was 0.65%; in assay [20], 0.26%.

(Values after ChEMBL document CHEMBL1961873, “Compounds: GSK PKIS; Assays: Nanosyn kinase panel” (2012).)
